Measured values as given in the antibiotic and cytotoxicity screens of Wong et al. (2023).
About 1,500 (3.8%) of roughly 39,000 compounds were called active. What follows is part of a selection rich in actives, with near analogues and random picks from the rest.

Tested on: HSkMC (human skeletal muscle cells)
Experiment: cytotoxicity call (relative viability < 0.9)
Settings: 10 µM

Compound | cytotoxicity call
COc1ccc(-c2ccc3n(c2=O)C[C@@H]2[C@@H](CO)[C@H](C(=O)NCC4CC4)[C@H]3N2S(C)(=O)=O)cc1 | inactive
C[C@@H]1CN([C@H](C)CO)C(=O)c2cc(NC(=O)Nc3ccc(C(F)(F)F)cc3)ccc2O[C@H]1CN(C)Cc1ccccc1 | active
C[C@@H]1CN([C@@H](C)CO)C(=O)c2c(c3ccccc3n2C)-c2ccccc2CO[C@@H]1CN(C)Cc1cccc(F)c1 | inactive
Cc1ccc(S(=O)(=O)Nc2ccc3c(c2)C(=O)N([C@@H](C)CO)C[C@H](C)[C@@H](CN(C)Cc2ccncc2)OCCCC[C@H](C)O3)cc1 | inactive
C[C@H]1CCCCO[C@@H](CN(C)C(=O)Cc2ccccc2)[C@@H](C)CN([C@@H](C)CO)C(=O)c2cc(NS(=O)(=O)c3cccs3)ccc2O1 | inactive
O=C(O)[C@H]1C[C@@H](CP(=O)(O)O)CCN1 | inactive
O=C(C[C@@H]1CC[C@H]2NC[C@H](O)COC[C@@H]2O1)NCCN1CCCC1 | inactive
COc1ccc(NC(=O)N2C[C@H](O)COC[C@H]3O[C@H](CC(=O)NC4Cc5ccccc5C4)CC[C@@H]32)cc1 | inactive
Nc1ncnc2c1c(-c1ccc(Cl)cc1)nn2-c1cccc(-c2cnnn2Cc2cccc(-c3ccccc3)c2)c1 | active
COCC#Cc1ccc2c(c1)O[C@H](CN(C)S(=O)(=O)c1ccc(OC)cc1)[C@H](C)CN([C@@H](C)CO)S2(=O)=O | inactive
COc1ccc(S(=O)(=O)N(C)C[C@H]2OCCCC[C@H](C)Oc3ccc(NS(=O)(=O)c4cn(C)cn4)cc3C(=O)N([C@@H](C)CO)C[C@H]2C)cc1 | active
C=CC[C@@H](CC(=O)N(CCO)Cc1ccccc1)C(=O)N[C@@H](COC(=O)[C@H](CC=C)CC(=O)OC(C)(C)C)Cc1c[nH]c2ccccc12 | inactive
C[C@@H]1CCCCO[C@@H](CN(C)Cc2ccc(C(=O)Nc3ccccc3N)cc2)[C@@H](C)CN([C@H](C)CO)C(=O)c2cc(NC(=O)Nc3cccc4ccccc34)ccc2O1 | inactive
C[C@@H]1CN([C@@H](C)CO)C(=O)Cc2cc(NC(=O)CCN3CCOCC3)ccc2O[C@H]1CN(C)S(=O)(=O)c1cccs1 | inactive
O=C(CS)NCCCCCNC(=O)[C@@H]1C[C@@H]2C(=O)N[C@@H](Cc3ccccc3)C(=O)N2[C@@H]1c1ccc(O)cc1 | inactive
C[C@@H]1CN([C@H](C)CO)C(=O)c2cccc(NC(=O)Nc3ccc4c(c3)OCO4)c2O[C@H]1CN(C)Cc1ccc(-c2ccccc2)cc1 | inactive
C[C@@H](Oc1cc(-n2cnc3ccc(CN4CCN(C)CC4)cc32)sc1C(N)=O)c1ccccc1C(F)(F)F | active
CC[C@@H]1/C=C(\C)C[C@H](C)C[C@H](OC)[C@H]2O[C@@](O)(C(=O)C(=O)N3CCCC[C@H]3C(=O)O[C@H](/C(C)=C/[C@@H]3CC[C@H](Cl)[C@H](OC)C3)[C@H](C)[C@@H](O)CC1=O)[C@H](C)C[C@@H]2OC | inactive
C=C(C)C1CCC2(C)CCC3(C)C(CCC4C5(C)CCC(O)C(C)(C)C5CCC43C)C12 (stereo unspecified) | inactive
Cc1noc(C)c1NC(=O)N(C)C[C@H]1OCCCC[C@@H](C)Oc2ccc(NC(=O)C3CCCCC3)cc2C(=O)N([C@H](C)CO)C[C@@H]1C | inactive
N=C(C[n+]1ccccc1)NO | inactive

Compound | cytotoxicity call
C=CCC[C@H](Cc1ccc(F)cc1)C(=O)OC[C@@H]1CCCN1C(=O)[C@@H](CC=C)CC(=O)N(CCO)Cc1ccccc1 | active
CC(=O)O.Cc1c(-c2ccc(O)cc2)n(Cc2ccc(OCCN3CCCCCC3)cc2)c2ccc(O)cc12 | inactive
C[C@H](CO)N1C[C@H](C)[C@@H](CN(C)Cc2ccc(-c3ccccc3)cc2)Oc2ccc(NS(=O)(=O)c3ccc(Cl)cc3)cc2CC1=O | inactive
C[C@H](CO)N1C[C@H](C)[C@H](CN(C)Cc2ccc(C(F)(F)F)cc2)Oc2ccc(NS(C)(=O)=O)cc2CC1=O | inactive
C[C@H]1CCCCO[C@@H](CN(C)C(=O)Nc2cccc3ccccc23)[C@@H](C)CN([C@@H](C)CO)C(=O)c2cc(NS(=O)(=O)c3cccs3)ccc2O1 | inactive
COc1ccc(NC(=O)N(C)C[C@H]2Oc3ccc(NC(=O)Nc4ccc(C(F)(F)F)cc4)cc3C(=O)N([C@@H](C)CO)C[C@@H]2C)cc1 | inactive
C[C@@H]1CN([C@@H](C)CO)C(=O)Cc2cc(NC(=O)Nc3ccc4c(c3)OCO4)ccc2O[C@@H]1CN(C)Cc1ccc(Cl)c(Cl)c1 | inactive
Cc1noc(C)c1S(=O)(=O)Nc1ccc2c(c1)C(=O)N([C@H](C)CO)C[C@@H](C)[C@@H](CN(C)S(C)(=O)=O)OCCCC[C@H](C)O2 | inactive
C[C@@H]1CN([C@@H](C)CO)C(=O)c2cc(NC(=O)Nc3ccc(F)cc3)ccc2O[C@@H]1CN(C)Cc1ccc(Oc2ccccc2)cc1 | active
C[C@H](O)C#Cc1ccc2c(c1)O[C@H](CN(C)C(=O)Nc1ccccc1)[C@H](C)CN([C@H](C)CO)S2(=O)=O | inactive
C[C@@H]1CN([C@H](C)CO)C(=O)Cc2cc(NS(=O)(=O)c3ccc(Cl)cc3)ccc2O[C@H]1CN(C)Cc1ccc(Cl)c(Cl)c1 | active
C[C@@H]1CN([C@@H](C)CO)C(=O)c2cccc(NS(=O)(=O)c3cn(C)cn3)c2O[C@H]1CN(C)C(=O)Nc1ccc2c(c1)OCO2 | inactive
CNC(=O)CN1CCOC[C@]2(CCCN(C(C)=O)C2)C1 | inactive
Cc1ccc(S(=O)(=O)N(C)C[C@H]2Oc3cc(C#Cc4ccncc4)ccc3S(=O)(=O)N([C@H](C)CO)C[C@@H]2C)cc1 | inactive
C=CCC[C@@H](Cc1ccc(F)cc1)C(=O)OC[C@@H]1CCCN1C(=O)[C@@H](CC=C)CC(=O)N(CCO)Cc1ccccc1 | inactive
COC(=O)C1CCN(S(=O)(=O)c2c(C)n(C)c(=O)n(C)c2=O)CC1 | inactive
C[C@@H]1CN([C@H](C)CO)C(=O)c2cccc(NC(=O)c3ccc(-c4nccs4)cc3)c2O[C@@H]1CN(C)Cc1ccc(C(F)(F)F)cc1 | inactive
Cc1ccc(S(=O)(=O)Nc2ccc3c(c2)CC(=O)N([C@@H](C)CO)C[C@H](C)[C@H](CN(C)Cc2ccc(Oc4ccccc4)cc2)O3)cc1 | active
Nc1ncn([C@@H]2C[C@H](O)[C@@H](CO)O2)c(=O)n1 | inactive
C[C@H]1CN([C@@H](C)CO)C(=O)c2cc(C#Cc3ccccc3F)cnc2O[C@H]1CN(C)C(=O)Cc1cccnc1 | inactive
